Paper PMC12136788
Changes are numbered by the printed parent chain. Over roughly 24,000 sequences, “enrichment r” has its median near 0.99; the highest 2% begin near 3.7. This is one part of a sample in which the highest values are shown more often than they occur.

T1: UNK ZnF1-3 (human, UniProt Q9C0B0 31-174)
T1 sequence: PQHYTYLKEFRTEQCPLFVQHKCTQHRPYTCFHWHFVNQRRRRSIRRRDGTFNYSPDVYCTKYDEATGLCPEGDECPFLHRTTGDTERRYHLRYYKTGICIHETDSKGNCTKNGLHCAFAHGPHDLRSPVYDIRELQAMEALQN

B1: chr12:73045124:73045125:+_ENSMUSG00000034574_ENSMUST00000085299|mus_mus|FALSE|FALSE (ssRNA)
RNA: GGGAGUUCUACAGUCCGACGAUCGCCUUGAGAGUUGUUCAUUAGUGCCUUUAUACAGCCAAUGAGGGAGGUGUGUAUCCGAGACUCAGAGGUCUCAUAGUCCAUGGUCUUCAGAAAGUUGAGAAUACAUGACAGGCCAUCCAACAACAGAGGAUUGAGCAUCA
B2: chr16:57473197:57473198:-_ENSG00000005194_ENST00000569370|hu_hu|motif|central (ssRNA)
RNA: GGGAGUUCUACAGUCCGACGAUCGAUCCGGGCGAUUUCAGCCAAAAUCUCAGCACUGUGCAGAGUGGUGCUUCCUGGGACGGAACCUGACAAAAUAAUGUCAAAGCUGGAUUCUUUGUGGGCAGAUUGCAACAGCUGCUUGAUCAACAGAGGAUUGAGCAUCA
B3: chrX:114877694:114877695:+_ENSG00000102024_ENST00000355899|hu_hu|FALSE|FALSE (ssRNA)
RNA: GGGAGUUCUACAGUCCGACGAUCGUUGAGUUUGGGGUUUCCACUGACAACAUCAGCAGGGGUAACAAACUGUCUGCAACCUAAUUUAUCUGCUUGUUGAAGCAUACUCUCAGCUCUCUUCAAAUCAUCUGUUUCAUUGAAACCCAACAGAGGAUUGAGCAUCA
B4: 31603315_31603435_826_3pUTR_ENSMUSG00000024261_ENSMUST00000025110|mouse|control|control (ssRNA)
RNA: GGGAGUUCUACAGUCCGACGAUCUUCCUGAGCACUCUGGUCUUCACUCUGUGCUUCUUCUCUGGUAAGAUUGUCAUUUUGAUGUACGGGUCAGAGGUCAUGGAUUGCUCGUCCAUGGCUGGUAAGCCCUGGGCUUCCUUGAUGCAACAGAGGAUUGAGCAUCA
B5: 171883182_171886102_1035_3pUTR_ENSMUSG00000026675_ENSMUST00000027989|mouse|control|control (ssRNA)
RNA: GGGAGUUCUACAGUCCGACGAUCUUCUGAACGGUGGUCCUGACACGCUUUUCCAGCUCCAGUAAGACCUCAUAGAAUUUUUCAGCAGUGUCUUCAUCUAUGUCCAUCUUUUGGCCCGUGACGUAAUUAGUCCCAAAUCCCGAGCAACAGAGGAUUGAGCAUCA
B6: 82050892_82051012_2182_ncRNA_ENSMUSG00000021134_ENSMUST00000153056|mouse|control|control (ssRNA)
RNA: GGGAGUUCUACAGUCCGACGAUCUUGUUUUGUUUUUUAAAAAAAGGCCCCCAGGGCAAGUUAUUUACAGUUUAAUUGCCACUGUCAACUGAUCUGGACCUGGACCGGGAUCGGGACCUCUGGCGAUCCACAGAUGCUGGAGAUCAACAGAGGAUUGAGCAUCA
B7: chr2:115689334:115689335:-_ENSMUSG00000027210_ENSMUST00000074285|mus_hu|FALSE|FALSE (ssRNA)
RNA: GGGAGUUCUACAGUCCGACGAUCCUCUUUGAAGAAGAGUCCCCCAAAAAUAAUAAUAAGAAUUGGCUUAUGAAGCACGAACUAUAAAGAUCUGUUUGAAACUAAAGGACACAUUUAUGGAGGAACAAAGGCCGGGCAUGAAAACAACAGAGGAUUGAGCAUCA
B8: chr14:54894545:54894546:-_ENSG00000100528_ENST00000216416|hu_hu|FALSE|FALSE (ssRNA)
RNA: GGGAGUUCUACAGUCCGACGAUCCAUUUGGUGGCUUUUUGCAUGCACUUAACUGGACCAAUUCUUCUGUGUGUUGUUCUAAGAGCUCACCAAAACAUAGAUCAUGCCAUAUAGGUAGUAAAAAAAUGCUAGAAGAUAAAAAGCCAACAGAGGAUUGAGCAUCA
B9: chr16:94651144:94651145:+_ENSMUSG00000040785_ENSMUST00000117648|mus_hu|mus_mus_mus_hu_True|58_98 (ssRNA)
RNA: GGGAGUUCUACAGUCCGACGAUCAUUUUCUUGAAUCAAGUGACCGAUAACAUAGUCCACUGCUUCAUUUAGAAAAUUUUUGCUAGAAAAACAGGUUGUAUAGUCUUCUGUGCUCAAAACUUUCCAAGAAAGCAAUUCUUUGAGCAACAGAGGAUUGAGCAUCA
B10: 151522442_151522562_447_CDS_ENSMUSG00000034021_ENSMUST00000016569|mouse|control|control (ssRNA)
RNA: GGGAGUUCUACAGUCCGACGAUCAUAAAUCCUGAAAAUAUCAGCAAGGCAGCAAGCCACCAGUAAACGAACAUCUUUAUCAGGAUGCUUGAGGAAGAAGUCAGAAGCAAGAUGUAAAGCUAGGUUUAGAUAAAGUUCCUUUUCCAACAGAGGAUUGAGCAUCA
B11: chr18:35731629:35731630:+_ENSMUSG00000037236_ENSMUST00000166793|mus_mus|FALSE|FALSE (ssRNA)
RNA: GGGAGUUCUACAGUCCGACGAUCUUAUAGAUCAAAAAAAAAAAAAAAAGUUUUAAAAGAUGGCCAAAAAGAAAGCUCAAGCUAGAAAGCUAGGUUAACUUUGCUUCAAAAAUGGUAACGCCAAGAAAAAGGAUCAAUAAGGACCAACAGAGGAUUGAGCAUCA
B12: chr18:35731629:35731630:+_ENSMUSG00000037236_ENSMUST00000166793|mus_mus|motif|central (ssRNA)
RNA: B11 RNA with U82G, A83G
B13: chr13:59234359:59234360:+_ENSMUSG00000055254_ENSMUST00000079828|mus_mus|FALSE|FALSE (ssRNA)
RNA: GGGAGUUCUACAGUCCGACGAUCUAUGUAAAAAAUUGUUUUUGCUUUAUGUUGGUGAUGAAUGGACCAAAAGUUGAUAGAUAGAUAGAUAAAUAAAUAAAUAAAUAAAUAAAUACACAAAUAAAUAACGCCGAAGGGAAAGAACAACAGAGGAUUGAGCAUCA
B14: chr1:23636438:23636439:-_ENSG00000125944_ENST00000302271|hu_mus|FALSE|FALSE (ssRNA)
RNA: GGGAGUUCUACAGUCCGACGAUCUUUUGUAGGGCAGAUUUCAAAAAGGUGUGGUUAUAACAAUUUAAAAACACAGUUAACCUGCUUCUAGGAAUGCAAAACAUACAGUCAUAGGUUAUCUUCAAUACAAGGAAACUUAAGUCUCAACAGAGGAUUGAGCAUCA
B15: chr13:100200628:100200629:-_ENSMUSG00000052727_ENSMUST00000064762|perfect_dup|FALSE|FALSE (ssRNA)
RNA: GGGAGUUCUACAGUCCGACGAUCGUCACCAGGUGUCUUCCCUCCACUGUCCUUCUCCAGGCCAGGUGUGGACAAAUCUCUAUUCAAGGCUAGAUGGUGUUGCAUUGUAUCGAAUAACACUGAGGCACGGAAGCCAUAGGGCUCCAACAGAGGAUUGAGCAUCA
B16: chr14:78183846:78183847:+_ENSG00000119705_ENST00000557342|hu_hu|hu_hu_hu_mus_False|78_88 (ssRNA)
RNA: GGGAGUUCUACAGUCCGACGAUCUCUCAGAAAUCUUUCUUCAUCAGCAUCAUCAGAUGUUUGCGGAGCCUUUGCUCUUUGAGCUUGAACGUGGAUCUAUGGGAGGGAAAGCACUGUCAGAAAAGGUAAUUUUUUUUUUAAAGACAACAGAGGAUUGAGCAUCA
B17: chr18:51681570:51681571:-_ENSG00000134046_ENST00000256429|hu_hu|FALSE|FALSE (ssRNA)
RNA: GGGAGUUCUACAGUCCGACGAUCGAUAUAUACAUCAAAAAUACAUCUAAAAAGGCAUUGGUUAGUGCUAUUAAAAAGCUCUAUGUGCUCGGGUACAUUUUUUUUCUUACAGGCAAAAGCCAGUGGAAACAUUUUUGUUCAAUUCAACAGAGGAUUGAGCAUCA
B18: chr9:74904954:74904955:+_ENSMUSG00000007656_ENSMUST00000169492|mus_hu|FALSE|FALSE (ssRNA)
RNA: GGGAGUUCUACAGUCCGACGAUCCCAAAAGGUAAAUACAGAAGAAAUCAAUACAAUAGAGAUUAUAUUAAAUAAGAGUAACAUACAAAGCUAUAAUUAAGAUGAAGUAAUGAAAGCCAAAACAUUAAAAUUUUAAAACUUGCUCAACAGAGGAUUGAGCAUCA
B19: chr18:35731629:35731630:+_ENSMUSG00000037236_ENSMUST00000166793|mus_hu|FALSE|FALSE (ssRNA)
RNA: GGGAGUUCUACAGUCCGACGAUCUAUUUUAUAGAUUAAAAAAAAAAAUUUUUUUAAAGACGGCCAAAAAGAAAGCUCAAACUAGAAAGCUAGGUUAACUUUGCUUCAAAAAUGGUAACGCCAAGAAAAAGGAUCAAUAAGGACCAACAGAGGAUUGAGCAUCA
B20: chr7:127875444:127875445:+_ENSMUSG00000046096_ENSMUST00000060175|mus_hu|FALSE|FALSE (ssRNA)
RNA: GGGAGUUCUACAGUCCGACGAUCAAAGGCAUAUAACAUAUAAAGAAAAUAUUGUAUUGCUCAGGUUUUGGUAAAGAUGUAUUAAUAAUGCUUACAGAUAAAAAUAAUGAAAUUAGUGUUGUAAAUAGCCAAAAUAGCCAGAUACAACAGAGGAUUGAGCAUCA
B21: chr18:35731629:35731630:+_ENSMUSG00000037236_ENSMUST00000166793|mus_hu|motif|central (ssRNA)
RNA: B19 RNA with U82G, A83G
B22: chr1:66485654:66485655:+_ENSMUSG00000015222_ENSMUST00000024639|mus_hu|FALSE|FALSE (ssRNA)
RNA: GGGAGUUCUACAGUCCGACGAUCUUUUUAAAUAGAAAAUUGUAACAAUUACUACAGUUUGGGGAUGAGAUUAUUUAUUUUAUGGUUUAUAAAGAAUGAAUAUAACAACUGCUCAGAGCCCACUCCUGCCAAGAGCUCAUGCCUCAACAGAGGAUUGAGCAUCA

The binders below were run against T1, UNK ZnF1-3 (assay: nsRBNS (natural sequence RNA bind-n-seq); RBNS binding buffer (assumed for nsRBNS): 25 mM Tris pH 7.5, 150 mM KCl, 3 mM MgCl2, 0.01% Triton X-100, 500 ug/ml BSA, 20 U/ml SUPERase-In, 4 C; UNK is unkempt and MSI1 is Musashi-1; names of the RNAs are library labels; protein concentration not given here; high values mean tight binding).

In order of rising binding signal:
1. B9  0.331 enrichment R
2. B4  0.411 enrichment R
3. B5  0.753 enrichment R
4. B3  0.755 enrichment R
5. B1  0.851 enrichment R
6. B17  0.982 enrichment R
7. B15  1.14 enrichment R
8. B14  1.23 enrichment R
9. B8  1.24 enrichment R
10. B6  1.31 enrichment R
11. B2  1.32 enrichment R
12. B10  1.36 enrichment R
13. B16  1.96 enrichment R
14. B7  2.27 enrichment R
15. B22  3.6 enrichment R
16. B18  3.69 enrichment R
17. B19  4.65 enrichment R
18. B13  5.23 enrichment R
19. B21  5.52 enrichment R
20. B20  5.6 enrichment R
21. B11  7.98 enrichment R
22. B12  8.04 enrichment R
